Screening results deposited in PubChem by several laboratories.
The list is not random: actives were taken first. Their share in the collection is about 2.2%.
TROY NFkB inh – inhibitors of TROY-dependent NF-kB signaling; Q293 LMP1-TROYcd NF-kB luciferase reporter, 4 h; inhibition, % at 10 µM; 0.98% of 360,000 active;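 active = compounds whose plate-normalised and pattern-corrected inhibition of the luciferase reporter signal at the single screening dose is 50% or more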
LGR2 inh – blocks bursicon-induced cAMP signaling via Drosophila LGR2; HEK293 LGR2, CRE-luciferase, bursicon-stimulated, 4 h; inhibition, % at 9.99 µM; 0.35% of 380,000 active; AID 720647;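 active = drop in luminescence signal, shown as inhibition above about 50% in the replicate tests, limit read from the data, passing the limit was not always enough; inconclusive = probably only some replicates passing the limit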;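 note: agonist challenge used bursicon conditioned medium at about half maximal strength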
HSP90 refold inh – HSP90 refolding inhibition in rabbit reticulocyte lysate; inhibition, % at 5.6 µM; 0.91% of 290,000 active; AID 1789; luciferase refolding luminescence, 3 h;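 active = inhibition above the screen-wide mean plus 3 SD, computed separately per campaign, cut at about 16% in these data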;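 note: inhibitors lower the luminescence because luciferase stays unfolded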
TWEAK-Fn14 inh – TWEAK-Fn14 signaling inhibition. 2% of 360,000 active. AID 1159606. inhibition, % at 10 µM. TWEAK-stimulated Fn14 reporter cells, luciferase luminescence, 8 h; in the data active = inhibition above about 50%
Numbers stand for hits; n = inactive; u = inconclusive; x = no result given.

SMILES	TROY NFkB inh	LGR2 inh	HSP90 refold inh	TWEAK-Fn14 inh
Cc1ccc2nc(-c3ccccc3)oc(=O)c2c1	n	n	n	107.8
O=C(C[C@H]1C=C[C@@H](NC(=O)C2CCC2)[C@@H](CO)O1)NCC1CC1	x	n	x	x
CCCC(C)C(=O)Nc1ccc2c(c1)OCCO2 (stereo not drawn)	n	x	n	53.0
CC(=O)c1sc(NC(=O)c2ccc(C)c(C)c2)nc1C	n	n	n	n
O=C(O)c1ccccc1C(=O)NCCc1ccc(Cl)cc1	n	n	n	n
COCC(=O)N[C@@H]1CC[C@@H](CC(=O)NCc2ccccc2OC)O[C@@H]1CO	x	78.9	x	x
CCN1CCN(c2cc(C)c3cc(NC(=S)N(C)Cc4ccccc4)ccc3n2)CC1	n	n	n	n
C[C@@H]1CCCCO[C@H](CN(C)C(=O)Nc2ccc3c(c2)OCO3)[C@@H](C)CN([C@H](C)CO)C(=O)c2cc(NC(=O)C3CCCCC3)ccc2O1	x	n	x	x
Cc1c(/C(O)=C2\C(=O)C(=O)N(CCCN(C)C)C2c2cccs2)cnn1-c1ccccc1 (stereo not drawn)	65.9	n	x	58.5
Cc1cc2nc(NCCCO)n(CC(=O)c3cc(C(C)(C)C)c(O)c(C(C)(C)C)c3)c2cc1C	n	n	x	61
C[C@@H]1CN([C@H](C)CO)C(=O)c2cc(NC(=O)Cn3cnnn3)ccc2O[C@H]1CN(C)S(=O)(=O)c1cccs1	x	n	x	x
O=C(O)c1ccc(NC2=C/C(=N/S(=O)(=O)c3cccs3)c3ccccc3C2=O)cc1	59.6	u	x	98.2
CC(C)Cc1nc(N2CCN(C(=O)c3ccco3)CC2)c(C#N)c2c1CCCC2	53.0	n	n	n
NCC[C@@H]1CC[C@H](NC(=O)C2CC2)[C@@H](CO)O1	x	n	x	x
Cc1noc(C)c1NC(=O)Nc1ccc2c(c1)C(=O)N([C@@H](C)CO)C[C@H](C)[C@H](CN(C)C(=O)CCCN(C)C)OCCCC[C@H](C)O2	x	n	x	x
COc1ccc(N=C2S/C(=C\c3ccc(Cl)c([N+](=O)[O-])c3)C(=O)N2CCN(C)C)cc1	81	u	n	60
COc1ccccc1NS(=O)(=O)c1cccc(C(=O)OCC(=O)Nc2cc(C)on2)c1	n	x	n	n
COc1ccc(CC2(CO)CCN(S(=O)(=O)c3cccc4cccnc34)CC2)cc1	n	n	n	56
CCS(=O)(=O)c1ncc(Cl)c(C(=O)Nc2ccccc2OC)n1	73	n	n	95
COc1ccc2cc3c(N)nn(C(=O)c4ccccc4[N+](=O)[O-])c3nc2c1	n	x	n	81.9
COc1ccc(-c2nn(-c3ccccc3)cc2/C=N/NC(=O)c2ccc3c(c2)OCO3)cc1	x	x	n	x
CCN1[C@H](C(=O)N2CCc3ccccc3C2)[C@@H](CO)[C@@H]2Cn3c(cccc3=O)[C@@H]21	x	n	x	x
C=CC[C@H](CC(=O)N(CCO)Cc1ccccc1)C(=O)N[C@@H](COC(=O)[C@@H](CC=C)Cc1ccc(F)cc1)Cc1c[nH]c2ccccc12	n	n	x	70
COCc1cc(=O)[nH]c(Nc2nc3ccc(C)cc3o2)n1	n	x	n	106
COc1ccc(-c2nnc(SCC(=O)/C(C#N)=C(\C)N)o2)cc1	n	x	n	65.4
SMILES	TROY NFkB inh	LGR2 inh	HSP90 refold inh	TWEAK-Fn14 inh
COCC#Cc1ccc2c(c1)O[C@H](CN(C)Cc1ccc(F)cc1)[C@@H](C)CN([C@@H](C)CO)S2(=O)=O	x	n	x	x
COc1ccccc1NC(=O)N[C@@H]1CC[C@H](CC(=O)N[C@H](C)c2ccccc2)O[C@H]1CO	x	n	x	x
COc1ccc(C(=O)c2c(C(F)(F)F)oc3c2C(=O)c2ccccc2C3=O)cc1OC	51.1	x	n	58.2
COC(=O)c1ccc(COc2ccc(C)c(C)c2)o1	n	n	16.7	n
O=C(Nc1ccc(N2CCN(C(=O)c3ccccc3F)CC2)cc1)c1cncc(Br)c1	64.1	n	n	63.8
Cn1c(-c2ccccc2)cc2onc(-c3ccccc3)c2c1=O	72.7	94.0	x	90.8
O=C(CSc1nc2ccc([N+](=O)[O-])cc2[nH]1)NC1CCCCCC1	n	n	n	61.4
C[C@@H]1CN([C@H](C)CO)C(=O)c2cc(NC(=O)C3CCCCC3)ccc2O[C@@H](C)CCCCO[C@@H]1CN(C)C(=O)NC1CCCCC1	x	n	x	x
COc1cccc(-c2nc3ccccc3s2)c1	n	x	n	n
CCOC(=O)c1c(-c2ccc(C)o2)csc1NC(=O)CN1CCCCC1	n	n	n	54
Cc1ccc(C)c(NC(=S)NC(NC(=O)OCc2ccccc2)C(Cl)(Cl)Cl)c1 (stereo not drawn)	n	n	n	61
CN(CC1CCCO1)S(=O)(=O)c1ccc(C(=O)Nc2ccc3c(c2)OCO3)cc1 (stereo not drawn)	n	n	n	n
Cc1sc(NC(=O)/C=C/C(=O)O)c(C(N)=O)c1-c1ccc(C(C)(C)C)cc1	n	n	n	n
CCC1CSC(Nc2ccc(C(=O)/C=C/c3ccc(Br)cc3)cc2)=N1 (stereo not drawn)	n	n	n	57
C/C(=N\NC(=S)NC1CCCCC1)c1ccccc1	54.1	n	n	n
CCOC(=O)N/N=C/c1c(C)nn(-c2ccccc2Cl)c1Cl	n	n	n	n
